Data published in PubChem BioAssay AID1159580 (chemical genetic matrix, 2015).
Values joined by “and” are separate entries in the source; they are usually repeats but may differ in a detail not shown here. Identical values can stand only once. In all, about 5,500 compounds went through this assay and about 2,000 (36%) were called active. About 18% were inconclusive and are not listed. Rule as the data show it: active = normalized growth mostly below about 0.91 (no sharp cut-off); inconclusive = no clear call, values can overlap the other calls; inactive = mostly above about 0.92. This is one part of the list.

Test: chemical genetic growth profiling, strain panel (AID 1159580);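 also: tested at 20 µM; growth read once vehicle control cultures reached saturation at 30 °C; 1 = growth at the plate median or of vehicle wells; lower values mean less growth of the strain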
Conditions: S. cerevisiae deletion strains, growth OD

Measured: normalized growth

COC(=O)C1=C(C)NC(C)=C(C(=O)OCCN(C)Cc2ccccc2)C1c1cccc([N+](=O)[O-])c1 (stereo not given)
inactive: locus YAL013W, strain DEP1, active compounds read low 1 | locus YAL021C, strain ccr4, active compounds read low 0.98 | locus YAL026C, strain drs2, active compounds read low 0.979 | locus YAL030W, strain snc1, active compounds read low 1.01 | locus YAL040C, strain CLN3, active compounds read low 1.02 | locus YBL061C, strain skt5, active compounds read low 0.984 | locus YBR009C, strain hhf1, active compounds read low 0.984 | locus YBR021W, strain FUR4, active compounds read low 0.935 | locus YBR023C, strain chs3, active compounds read low 0.989 | locus YBR171W, strain sec66, active compounds read low 0.986 | locus YBR229C, strain ROT2, active compounds read low 0.952 | locus YBR231C, strain swc5, active compounds read low 0.978 | locus YBR279W, strain paf1, active compounds read low 0.975 | locus YCL011C, strain gbp2, active compounds read low 0.969 | locus YCL016C, strain dcc1, active compounds read low 0.982 | locus YCL029C, strain bik1, active compounds read low 0.981 | locus YCL061C, strain MRC1 (second series), active compounds read low 0.972 | locus YCL069W, strain vba3, active compounds read low 1 | locus YCR088W, strain abp1, active compounds read low 0.984 | locus YDL005C, strain med2, active compounds read low 0.986 | locus YDL035C, strain GPR1, active compounds read low 0.983 | locus YDL040C, strain nat1, active compounds read low 0.973 | locus YDL074C, strain BRE1, active compounds read low 0.917 | locus YDL101C, strain DUN1, active compounds read low 0.979 | locus YDL134C, strain PPH21, active compounds read low 0.976 | locus YDL185W, strain tfp1, active compounds read low 0.977 | locus YDL192W, strain arf1, active compounds read low 0.992 | locus YDR001C, strain nth1, active compounds read low 0.974 | locus YDR069C, strain doa4, active compounds read low 0.977 | locus YDR101C, strain arx1, active compounds read low 0.986 | locus YDR137W, strain rgp1, active compounds read low 1.02 | locus YDR150W, strain NUM1, active compounds read low 0.977 and 0.972 | locus YDR159W, strain sac3, active compounds read low 0.93 | locus YDR162C, strain NBP2, active compounds read low 1 | locus YDR195W, strain ref2 0.96 | locus YDR297W, strain sur2, active compounds read low 0.972 | locus YDR318W, strain mcm21, active compounds read low 0.944 | locus YDR334W, strain swr1, active compounds read low 0.925 | locus YDR335W, strain msn5, active compounds read low 0.986 | locus YDR363W, strain ESC2, active compounds read low 1.03 | locus YDR388W, active compounds read low 0.993 | locus YDR392W, strain spt3, active compounds read low 0.968 | locus YDR502C, strain sam2, active compounds read low 0.981 | locus YEL003W, strain gim4, active compounds read low 0.996 | locus YEL037C, strain rad23, active compounds read low 0.981 | locus YEL061C, strain CIN8 (second series), active compounds read low 0.99 | locus YEL061C, strain CIN8, active compounds read low 0.994 | locus YER002W, strain NOP16, active compounds read low 1.01 | locus YER015W, strain faa2, active compounds read low 0.988 | locus YER016W, strain bim1, active compounds read low 0.983 | locus YER110C, active compounds read low 0.976 | locus YER111C, strain swi4, active compounds read low 0.989 | locus YER155C, strain BEM2 (second series), active compounds read low 0.968 | locus YER155C, strain BEM2, active compounds read low 0.99 | locus YER167W, strain BCK2, active compounds read low 0.994 | locus YFR010W, strain ubp6, active compounds read low 0.978 | locus YGL078C, strain dbp3, active compounds read low 0.979 | locus YGL086W, strain mad1, active compounds read low 0.986 | locus YGL167C, strain pmr1, active compounds read low 1.05 | locus YGL173C, strain kem1, active compounds read low 0.982 | locus YGL227W, strain vid30, active compounds read low 0.989 | locus YGL240W, strain doc1, active compounds read low 0.97 | locus YGL248W, strain PDE1, active compounds read low 0.991 | locus YGL253W, strain hxk2, active compounds read low 0.988 | locus YGR078C, strain PAC10, active compounds read low 0.955 | locus YGR135W, strain pre9, active compounds read low 0.972 | locus YGR229C, strain SMI1, active compounds read low 0.982 | locus YGR252W, strain gcn5, active compounds read low 0.902 | locus YHR013C, strain ard1, active compounds read low 0.978 | locus YHR027C, strain rpn1, active compounds read low 0.983 | locus YHR030C, strain SLT2, active compounds read low 0.987 and 0.976 | locus YHR079C, strain IRE1 (second series), active compounds read low 0.982 | locus YHR079C, strain IRE1, active compounds read low 0.949 | locus YHR094C, strain hxt1, active compounds read low 0.988 | locus YHR129C, strain ARP1, active compounds read low 0.994 | locus YHR142W, strain chs7, active compounds read low 1.02 | locus YHR200W, strain rpn10, active compounds read low 0.989 | locus YIL066C, strain RNR3, active compounds read low 0.973 | locus YIL073C, strain SPO22, active compounds read low 1.12 | locus YIL125W, strain kgd1, active compounds read low 0.99 | locus YIR030C, strain dcg1, active compounds read low 0.979 | locus YJL092W, strain hpr5, active compounds read low 0.996 | locus YJL095W, strain BCK1 (second series), active compounds read low 0.983 | locus YJL095W, strain BCK1, active compounds read low 0.988 and 0.979 | locus YJL115W, strain asf1, active compounds read low 0.989 | locus YJL129C, strain trk1, active compounds read low 0.959 | locus YJL134W, strain LCB3, active compounds read low 0.987 | locus YJL154C, strain vps35, active compounds read low 0.971 | locus YJL164C, strain tpk1, active compounds read low 0.998 | locus YJL166W, strain qcr8, active compounds read low 0.993 | locus YJL168C, strain set2, active compounds read low 1 | locus YJL187C, strain SWE1 (second series), active compounds read low 0.973 | locus YJL187C, strain SWE1, active compounds read low 0.993 | locus YJR043C, strain POL32, active compounds read low 0.997 | locus YJR066W, strain TOR1, active compounds read low 0.917
